An excerpt weighted towards active compounds, which were near 3.4% of everything screened.
TEAD-YAP inh – TEAD-YAP interaction inhibition | hit rate 1.4% among 640,000 | HEK-TIYL cells, TEAD-Gal4/YAP UAS-luciferase luminescence | inhibition, % at 9.12 µM; in the data active = inhibition above about 32%;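 also: 0% = median of test compound wells and 100% = reference inhibitor wells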
GPR151 ag – activators of human GPR151. hit rate 1% among 650,000. activation, % at 11.2 µM. PathHunter beta-arrestin GPR151 cells, luminescence. AID 1508602; in the data active = activation above about 4.9%;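 also: 0% = median of compound wells and 100% = cells with positive control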
Target sequence (Q8TDV0 whole entry, looked up): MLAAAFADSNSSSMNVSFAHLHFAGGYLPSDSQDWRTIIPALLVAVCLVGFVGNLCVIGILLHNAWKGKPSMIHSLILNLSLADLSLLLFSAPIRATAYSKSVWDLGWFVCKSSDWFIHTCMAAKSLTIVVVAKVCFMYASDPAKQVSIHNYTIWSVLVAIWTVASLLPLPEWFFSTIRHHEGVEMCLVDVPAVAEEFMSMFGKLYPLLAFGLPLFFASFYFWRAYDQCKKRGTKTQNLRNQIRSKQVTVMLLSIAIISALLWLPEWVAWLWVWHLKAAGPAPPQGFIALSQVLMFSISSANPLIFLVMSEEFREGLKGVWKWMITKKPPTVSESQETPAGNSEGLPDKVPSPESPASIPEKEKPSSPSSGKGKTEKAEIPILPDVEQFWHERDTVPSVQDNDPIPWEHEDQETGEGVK
FBW7 act – activators of human E3 ligase FBW7 | AID 1259310 | normalized activity (activation), % at 26.1 µM | AlphaScreen FBW7–phospho-cyclin E peptide binding, activator screen | hit rate 0.13% among 650,000 | Q969H0; in the data active = normalized activity above about 1.9%;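 also: purified mutant Fbw7 with reduced substrate affinity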
MITF inh – inhibitors of human MITF; hit rate 0.91% among 650,000; inhibition, % at 2.6 µM; O75030; AID 1259374; AlphaScreen MITF homodimerization, bead proximity signal; in the data active = inhibition above about 50%;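 also: 0% = vehicle wells with protein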
An asterisk follows results filed as active.

SMILES | TEAD-YAP inh | GPR151 ag | FBW7 act | MITF inh
CCOc1ccc(NC(=O)CC2Sc3ccccc3NC2=O)c([N+](=O)[O-])c1 (stereo not given) | 52.4* | -1.1 | 0.0 | -11.4
COC(=O)CCCCCNC(=O)COc1ccc(Cl)cc1Cl | 69.1* | -1.1 | 0.6 | 13.7
Cc1nc(NC(=S)NC(=O)c2ccccc2)sc1C(C)(C)C | 36.6* | -0.2 | -0.2 | -2.6
O=C(NCc1ccc(F)cc1)c1ccc(N2CC3CC(C2)c2cccc(=O)n2C3)c(NC(=O)c2ccc(F)cc2)c1 (stereo not given) | 83.7* | 1.3 | 0.1 | 3.2
COc1ccc(C2CC(=O)c3c([nH]c(C(=O)OCCSC)c3C)C2)cc1OC (stereo not given) | 43.7* | 1.6 | 0.0 | 18.2
CC(=O)NC(C(=O)NC(Cc1ccccc1)C(N)=O)C(C)C (stereo not given) | -1.1 | 0.9 | 2.0* | 8.4
Cc1ccc2[nH]c3nc(N/N=C/c4ccc(O)cc4O)nnc3c2c1 | 63.3* | 0.9 | -2.0 | 21.7
CCOC(=O)CC(=O)CSc1nc(N)c2c3c(sc2n1)CCCC3 | -16.5 | -1.8 | 0.1 | 9.7
O=C(COc1ccccc1-c1ccccc1)N/N=C\c1ccc[nH]1 | 50.5* | 0.4 | -0.2 | 6.3
O=C(N/N=C/c1cc2ccccc2cc1O)c1ccncc1 | 87.8* | 2.7 | -2.1 | 53.5*
Cc1cccc(-n2c(SCC(=O)Nc3nccs3)nnc2-c2cccnc2)c1C | -1.1 | -0.8 | -0.2 | -24.3
CC(=O)c1cccc(N=Cc2ccc(OC(=O)c3ccccn3)cc2)c1 | -7.1 | -2.4 | -0.3 | 19.8
Cc1ccc(Nc2nc3nonc3nc2NCCc2ccccc2)cc1C | -2.0 | -0.7 | -0.1 | -5.9
Cc1cc(NC(=O)c2ccc3c(c2)OCCO3)no1 | 79.2* | -6.5 | 0.8 | 7.8
Cc1noc(C)c1-c1nc(NCCCN2CCCC2=O)c2ncn(-c3ccsc3)c2n1 | 58.8* | -1.8 | -0.1 | -2.1
Cc1ccccc1OCC(=O)Nc1ccc(Oc2ccc3c(c2)C(=O)NC3=O)cc1 | 51.5* | 1.4 | 0.1 | 10.9
COc1ccc(-c2csc(N3N=C(C)C(N=Nc4ccc(C(N)=O)cc4)C3=O)n2)cc1 (stereo not given) | 0.1 | -0.5 | -0.1 | -0.3
Cc1c(S(=O)(=O)Nc2cccc(Cl)c2)c(=O)n(C)c(=O)n1C | -1.6 | -0.2 | -0.1 | 2.4
O=C(Nc1nccs1)c1cc2c(s1)CCCC2 | 65.1* | -10.2 | -0.3 | -0.3
CCOC(=O)C1CCCc2c1[nH]c1ccc(Cl)cc21 (stereo not given) | 38.9* | 1.7 | 0.6 | 11.6
Cc1ccc(N/C(SCc2cccc([N+](=O)[O-])c2)=C(/C#N)C(=O)NCc2ccco2)cc1C | -2.4 | -3.0 | 0.0 | 25.9
C/C(=N\NC(=O)c1nnn(-c2nonc2N)c1-c1ccccc1)c1ccc(O)cc1 | 12.5 | 1.8 | -0.1 | 0.7
CCOc1cc2c(cc1OCC)C(c1cccc(F)c1)NCC2 (stereo not given) | -1.3 | 0.2 | 0.0 | 0.7
COc1ccccc1-n1c(SC)nc(O)cc1=O | 6.2 | -0.5 | 3.9* | 1.8
Cc1c(/C=N/Nc2cccc3cccnc23)c(=O)n(-c2ccccc2)n1C | 87.8* | -5.2 | -0.1 | 19.2
SMILES | TEAD-YAP inh | GPR151 ag | FBW7 act | MITF inh
COCc1cc(C)nc2sc3c(c12)NC(c1ccco1)NC3=O (stereo not given) | -8.9 | 0.7 | 0.0 | 3.7
C/C(=N/Nc1nc2c(c(=O)n(C)c(=O)n2C)n1Cc1ccccc1)c1ccccc1O | 7.4 | 1.1 | 0.1 | 5.8
C=CCOc1ccc(C=C2C(=O)N(C)C(=S)N(C)C2=O)cc1OC | -0.4 | 0.3 | 0.0 | 66.6*
Cc1cc2cc3c(cc2c(C)n1)c1ccccc1n3C | 62.8* | -1.1 | 0.2 | -8.2
C/C(=N/NC(=O)c1ccc(O)cc1)c1cccs1 | -28.8 | -0.1 | 0.4 | 17.7
CCc1ccc(S(=O)(=O)Nc2ccc3oc(C)c(C(=O)OC)c3c2)cc1 | 60.1* | 3.3 | -0.2 | -5.3
Cc1cc(Br)ccc1OCC(=O)Nc1ccc(C(N)=O)cc1 | -1.9 | -0.1 | 0.1 | 5.2
O=C(O)C1(c2ccccc2)CC/C(=N/O)C1 (stereo not given) | 3.3 | -0.4 | 0.0 | 5.9
Cc1ccccc1Cn1c(=O)c2c(nc3n2CC(C)CN3c2ccccc2)n(C)c1=O (stereo not given) | -7.0 | 2.6 | -0.2 | 8.8
Nc1cccc(-c2cc(NCc3cccc(C(F)(F)F)c3)nc(N)n2)c1 | 43.8* | 1.3 | -0.1 | -11.1
Cc1cccc(Nc2nc3nonc3nc2Nc2ccccc2I)c1 | 86.5* | 1.2 | -0.1 | 9.9
O=C(C1CCN(Cc2cc(Cl)ccc2O)CC1)N1CCN(Cc2ccccc2)CC1 | 5.5 | 0.9 | 0.1 | 59.1*
O=C(CNC1CCCC1)Nc1ccc(C(=O)N2CCCCC2)cc1 | 1.7 | -0.5 | 0.0 | 45.6

Screening data as filed in PubChem BioAssay.
